Where “and” joins values, the source holds several entries; their conditions need not be identical. Identical values can stand only once. The campaign covered roughly 260,000 compounds. About 1,500 (0.58%) were called active. Inconclusive results (about 5%) are left out.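 The calls were made as follows: active = inhibition above a set limit at one or more doses, reproduced on every date tested; inconclusive = results disagree between test dates, or hit never tested in dose response; inactive = the rest.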 A selection follows. Results with a measured potency or affinity are listed apart.
Biological target: Virion infectivity factor (Human immunodeficiency virus type 1 group M subtype B (isolate BH10)) + Virion infectivity factor (Human immunodeficiency virus type 1 group M subtype B (isolate BRU/LAI)) + Virion infectivity factor (Human immunodeficiency virus type 1 group M subtype B (isolate PCV12)) + Virion infectivity factor (Human immunodeficiency virus type 1 group M subtype B (isolate HXB2)) + DNA dC->dU-editing enzyme APOBEC-3G (Homo sapiens) (UniProt P69720+P69721+P69722+P69723+Q9HC16)
Experiment: HIV-1 Vif–A3G interaction blockers – biochemical, TR-FRET, GST-Vif 1-94, biotin-A3G peptide, dose response retest, primary screen (AID 1117319);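 also: Vif residues 1-94 fused to GST binding biotinylated APOBEC3G peptide 110-148; 0% = full assay without inhibitor and 100% = GST in place of GST-Vif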
Settings: TR-FRET GST-Vif / biotin-A3G peptide binding; active compounds read high

inhibition, inactive:
CCOc1ccccc1C(=O)N[C@H](C(=O)Nc1ccc(OC)c(S(=O)(=O)N2CCOCC2)c1)C(C)C -13.1%, O=C1OCCC1Sc1nnc(-c2cccnc2)n1-c1ccccc1F (stereo not drawn) 5.98%, CCOC(=O)N1CCN(Cc2nnc(-c3cccc(Br)c3)o2)CC1 -4.74%, Cc1ccc2nc(N3CCN(C)CC3)c(C#N)cc2c1 1.03%, Cc1ccc2cc(C#N)c(N3CCN(C)CC3)nc2c1 3.3%, Cn1c(N)c(C(=O)COC(=O)/C=C/c2ccccc2F)c(=O)n(C)c1=O 0.83%, COc1cccc(C(C)=NNc2ccc([N+](=O)[O-])cc2[N+](=O)[O-])c1OC 0.32%, C/C(=N\NC(=O)c1ccc([N+](=O)[O-])cc1)c1cc2ccccc2oc1=O 13.4%, Cc1cc(N/N=C/c2cccc(F)c2)nc(NCc2ccccc2)n1 4.51%, Nc1cc(=O)nc(SCC(=O)NC2CCCCC2)n1-c1ccccc1 -0.99%, Cc1cccc(-n2c(N)cc(=O)nc2SC(C)C(=O)NC2CCCCC2)c1 (stereo not drawn) -1.72%, O=[N+]([O-])c1ccc(O)c(C2=NNC(c3ccccc3F)C2)c1 (stereo not drawn) 13.2%, O=C(N/N=C/c1cc2c(cc1Br)OCO2)c1ccccn1 7.07%, O=C(O)c1ccc(S(=O)(=O)N2CCCCCCC2)cc1 1.86%, O=C(O)c1ccc(S(=O)(=O)N2CCCCCC2)cc1 1.58%, CC(C)(C)c1cc(NC(=O)COC(=O)C2CC2)n(-c2ccccc2)n1 -5.93%, COc1cc(OC)nc(NC(=O)CN2CCN(c3ccc(F)cc3)CC2)n1 4.2%, CC1=C(C(=O)OC(C)C)C(c2cccs2)C(C(=O)OC(C)C)=C(C)N1 -3.55%, CC(=O)C1=C(C)NC(=O)NC1c1cccs1 (stereo not drawn) 7.19%, COC(=O)c1ccc2c(=O)n(CC3CCCO3)c(SCC(=O)Nc3ccc(OC)cc3OC)nc2c1 (stereo not drawn) -7.78%, CCCN1C2CCCC1CC(NC(=O)c1cc(OC)c(OC)c(OC)c1)C2 (stereo not drawn) 9.1%, COc1ccc(C(=O)NC2CC3CCCC(C2)N3CC(C)C)cc1OC (stereo not drawn) -7.52%, Cc1noc(C)c1CSc1ncnc2sc3c(c12)CCC3 -4.14%, COc1ccc(/C(N)=N/OC(=O)c2ccco2)cc1 -1.36%, CCN1C(=O)c2ccccc2S(=O)c2ccc(C(=O)N3CCN(C(=O)c4ccco4)CC3)cc21 (stereo not drawn) 1.84%, O=C1c2ccccc2-c2c1cccc2C(=O)N1CCN(C(=O)c2ccco2)CC1 18.7%, CCOC(=O)c1c(/N=C/c2cccc([N+](=O)[O-])c2O)sc2c1CCC2 27%, CCCCn1cnc2c(SCc3ccc(Br)cc3)nc(N)nc21 -11.3%, CC(CN(C(N)=O)c1ccccc1O)C(=O)O (stereo not drawn) 17.1%, CC(CC(C)C(=O)Nc1ccccc1C(C)(C)C)C(=O)O (stereo not drawn) 5.47%, CCC1CCCCN1C(=O)COc1cc(=O)n(C)c2ccccc12 (stereo not drawn) 1.25%, O=C1c2cccc(NCCNCCO)c2C(=O)c2cccc(NCCNCCO)c21 -16.1%, O=C1c2cccc(O)c2C(=O)c2c(O)cccc21 23.8%, COc1cccc(NC(=O)CN(C)C(=O)c2ccc(COc3ccccc3)o2)c1 10.4%, O=C(CSc1ccc(-c2ccccc2)nn1)N1CCOCC1 8.48%, COc1cc(/C=C2/SC(=NCc3ccccc3)N(Cc3ccccc3)C2=O)ccc1O -3.52%, COc1ccccc1N1CCN(C(=O)c2sc3nc(-c4ccccc4)cn3c2C)CC1 -3.37%, Cc1c(C(=O)N2CCN(c3ccc(F)cc3)CC2)sc2nc(-c3ccccc3)cn12 -5.76%, COc1cccc(/C=N/NC(=O)C(=O)NCc2ccco2)c1O -4.26%, CN(C)CCN=Cc1c(O)n(Cc2ccc3c(c2)OCO3)c(=O)c2ccccc12 -11.8%, CCn1c(SCC(N)=O)nc2sc3c(c2c1=O)CCCC3 -2.97%, CCn1c(SCC(=O)O)nc2sc3c(c2c1=O)CCC3 32.7%, CC(Sc1nc2sc3c(c2c(=O)n1-c1ccccc1)CCCC3)C(=O)O (stereo not drawn) 17%, C=CCSc1nc2sc3c(c2c(=O)n1CC)CCC3 6.31%, CC1(C)CC(=O)C=C(c2n[nH]nc2C2CC2)C1 4.55%, CCN(Cc1ccccc1)C(=O)c1cc(S(=O)(=O)N2CCOCC2)ccc1N1CCCC1 3.77%, Cc1cc(Nc2ccc(Br)cc2)nc(-c2ccccc2O)n1 -1.59%, CC(=NCc1cccc(Cl)c1)c1nc(-c2ccco2)oc1O 8.49%, O=C(c1cccc(F)c1)N1CCCC(C(=O)N2CCCC2)C1 (stereo not drawn) -3.84%, O=C(Nc1ccc(Oc2ccccc2)cc1)c1ccc(Cn2c(=O)[nH]c3ccsc3c2=O)cc1 -6.11%, Cc1cccc(NC(=O)CSc2nnc(-c3ccco3)o2)c1C -1.43%, Cc1cccc(C)c1NC(=O)CSc1nc(-c2ccco2)cc(C(F)(F)F)n1 -1.99%, Cc1ccccc1NC(=O)CSc1nnc(-c2ccco2)n1N -10.3%, Cc1cccc(C)c1NC(=O)CSc1nnc(-c2ccco2)n1N -0.27%, Cc1ccccc1NC(=O)CSc1n[nH]c(-c2ccco2)n1 9.51%, Cc1cccc(NC(=O)CSc2nnc(CNC(=O)c3ccco3)n2C)c1C -5.41%, CN(C)c1ccc(C(CNS(=O)(=O)c2cccc([N+](=O)[O-])c2)N2CCOCC2)cc1 (stereo not drawn) -0.61%, COc1ccc(CN(CC(=O)NCc2ccc(F)cc2)C(=O)c2ccco2)cc1 -3.39%, O=C(CSc1nnc(-c2cnccn2)n1Cc1ccco1)c1ccc2ccccc2c1 4.99%, CCn1cc(C(=O)NCc2ccc3c(c2)OCO3)c(=O)c2cc(S(=O)(=O)N3CCOCC3)ccc21 -9.22% and 8.82%, CCOc1ccc(C=NN2CCCCCC2)cc1OCC -8.05%, CCCCC12CN3CC(C)(CN(C1)C31C(=O)N(C)c3ccc(C)cc31)C2=O (stereo not drawn) 3.69%, N#Cc1cccnc1Nc1ccc(Cl)cc1 8.98%, CN(C(=O)COC(=O)c1ccc(Cl)cc1N)C1CCS(=O)(=O)C1 (stereo not drawn) -4.2%, OCCC1CN(Cc2ccccc2-c2ccco2)CCN1Cc1ccccc1 (stereo not drawn) 15.2%, N#CC1=C2SCN(Cc3ccco3)CN2C(=O)CC1c1cccc2ccccc12 (stereo not drawn) 16%, COc1cc(C2CC(=O)N3CN(Cc4ccco4)CSC3=C2C#N)ccc1OCc1ccccc1 (stereo not drawn) 24.2%, O=C(CN(Cc1ccc(F)cc1)C(=O)CNS(=O)(=O)c1ccccc1)NCC1CCCO1 (stereo not drawn) 2.58%, O=C(OCCN1C(=O)c2ccccc2C1=O)c1cc(S(=O)(=O)N2CCOCC2)ccc1F -0.69%, CC1=C(C(=O)OC2CCCCC2)C(c2ccccc2Br)NC(=O)N1 (stereo not drawn) -6.38%, CNC(=S)Nc1ccccc1-c1ccccc1 -7.68%, CNc1cccc2c1C(=O)c1ccccc1C2=O 7.57%, CCCCOc1ccc(C(=O)NN2C(=O)NC3(CCCCC3)C2=O)cc1OC 2.72%, CC[C@@H](C(=O)n1nc(C)cc1C)[C@H](NS(=O)(=O)c1ccc(C)cc1)c1ccccc1 -0.92%, CCNC(=O)CSc1nnc(-c2cccc(S(=O)(=O)N3CCOCC3)c2)o1 4.88%, O=C(c1cc(COc2ccc(F)cc2Cl)on1)N1CCCC(c2ccccc2)C1 (stereo not drawn) 2.73%, Cn1c(=O)[nH]c(=O)c2c1nc(N1CCOCC1)n2CCSc1nc2ccccc2[nH]1 2.63%, CC1(C)Cc2nc3sc4c(=O)n(CC(=O)NCc5ccco5)cnc4c3cc2CO1 2.08%, CC1(C)Cc2nc3sc4c(SCC(=O)NCc5ccccc5)ncnc4c3cc2CO1 -70.1% and -107%, CC1(C)NC(=O)N(CNc2cc(Cl)ccc2Cl)C1=O 20.3%, CCCn1c(SCC(=O)NC)nnc1C(C)C 6.34%, N#Cc1cccc(NC(=O)Cc2ccsc2)c1 5.18%, N#CC1CN(C(c2ccccc2)c2ccccc2)C1 -4.6%, CCOc1ccc(NC(c2ccccc2)P(=O)(OC)OC)cc1 (stereo not drawn) 5.04%, CCOc1ccc(N(CC(=O)NC(C)CC)S(=O)(=O)c2c(C)noc2C)cc1 (stereo not drawn) -0.89%, CCOc1ccc(N(CC(=O)OC)S(=O)(=O)c2c(C)noc2C)cc1 -1.15%, COC(=O)C1CCN(C(=O)Nc2ccccc2)CC1 0.21%, COc1cccc(-c2cc(C(F)(F)F)n3nc(N)nc3n2)c1 32.2%, COc1cccc(-c2cc3nc4c(c(N5CCC6(CC5)OCCO6)n3n2)CCCC4)c1 -6.69%, COc1ccc(N2CCN(CCNC(=O)Nc3ccc(C)c(Cl)c3)CC2)cc1 0.91%, CCCN(CC(=O)Nc1cccc(S(N)(=O)=O)c1)CC(=O)Nc1ccc(F)c(F)c1F 9.36%, CN(Cc1cnc2nc(N)nc(N)c2n1)c1ccc(C(=O)NC(CCC(=O)O)C(=O)O)c2ccccc12 (stereo not drawn) 4.59%, CN(Cc1cnc2nc(N)nc(N)c2n1)c1ccc(C(=O)NC(CCC(=O)O)C(=O)O)cc1C(F)(F)F (stereo not drawn) 4.16%

From PubChem BioAssay AID1117319 (Southern Research Institute, 2015)
